In article PMC4552634, “A New Set of Chemical Starting Points with Plasmodium falciparum Transmission-Blocking Potential for Antimalarial Drug Discovery” (PLoS ONE, 2015):
Hit rate of the full screen: of about 13,000 compounds, about 3,200 (25%) showed an effect of 50% or more. The list shows a part of the results.

Each compound was assayed on P. falciparum stage V gametocytes. Conditions: 48 h, 5 µM; inhibitor.
Set-up: BacTiter-Glo ATP luminescence viability of purified stage V gametocytes in 384-well plates, per cent inhibition versus DMSO

SMILES | % Inhibition [%]
Cc1ccc(C(NC(=O)c2ccccc2)c2ccc3cccnc3c2O)cc1 (stereo not drawn) [TCMDC-125552] | 16.34
CCNc1cc(C(=O)N[C@@H](Cc2ccccc2)[C@H](O)CNC23CC4CC(CC(C4)C2)C3)cc(N2CCCCS2(=O)=O)c1 [TCMDC-135352] | 40.45
Cc1[nH]c(C)c(-c2ccc(Oc3ccc(Cl)cc3)cc2)c(=O)c1I [TCMDC-137393] | 12.14
COc1ccc(CNC2CCN(C)CC2)cc1-c1ccc(S(=O)(=O)NCCc2ccccn2)s1 [TCMDC-132256] | 13.25
CCCCCN(C(=O)Nc1cc(C(F)(F)F)cc(C(F)(F)F)c1)C(C)c1nc2ccccc2c(=O)n1CC (stereo not drawn) [TCMDC-124043] | -29.97
CCN(CC)CCN(Cc1ccc(-c2ccc(C(F)(F)F)cc2)nc1)C(=O)Cn1c(SCc2ccc(F)cc2)nc(=O)c2sccc21 [TCMDC-140573] | 27.02
COc1ccc2nc(-c3ccc(C(=O)NCCCN4CCN(c5cc(Cl)ccc5OC)CC4)cc3)[nH]c2c1 [TCMDC-140024] | -1.879
COc1cc(CNC[C@@H](O)[C@H](Cc2ccccc2)NC(=O)c2cc(C3CCCC3)cc(N3CCCS3(=O)=O)c2)cc(OC)c1 [TCMDC-134560] | 26.15
Nc1nc(N)c2cc(Cc3ccc([N+](=O)[O-])cc3)cnc2n1 [TCMDC-137920] | -6.074
O=C(NCCCN1CCCCC1)c1ccc(Nc2nccc(Nc3ccc(Oc4ccccc4)cc3)n2)cc1 [TCMDC-138609] | -10.89
CC(C)CCN=C(N)c1ccc(OCCCCCOc2ccc(C(N)=NCCC(C)C)cc2)cc1 [TCMDC-137618] | 62.8
O=C(NCCc1ccccc1)N(Cc1ccccc1-c1ccc(CNC2CCCC2)cc1)C1CCN(Cc2ccccc2)CC1 [TCMDC-140613] | 98.8
CC(=O)Nc1ccc(C2NC(=O)NC(c3ccccc3)=C2c2nc3ccccc3s2)cc1 (stereo not drawn) [TCMDC-124535] | -96.89
O=C(Nc1ccc(-c2cccc(-c3nc4ccc(F)cc4[nH]3)c2)cc1)c1cnn2cccnc12 [TCMDC-136864] | -12.66
COc1ccc(Nc2nccc(NCC(O)c3cccc(C(F)(F)F)c3)n2)cc1 (stereo not drawn) [TCMDC-136585] | -13.64
O=C(NC1CCCCC1)N(Cc1cccc(-c2ccc(CNCc3ccc4c(c3)OCO4)cc2)c1)C1CCN(Cc2ccccc2)CC1 [TCMDC-140632] | 106.9
O=C(Nc1ccc(OC2CCN(Cc3ccco3)C2)c(Cl)c1)c1ccc2ncccc2c1 (stereo not drawn) [TCMDC-133987] | 24.52
FC(F)(F)c1ccc2[nH]c(-c3ccc(-c4cccc(CNCc5cnn(-c6ccccc6)n5)c4)cc3)nc2c1.O=C(O)C(F)(F)F [TCMDC-132971] | -20.04
N#Cc1ccc(N(CCOc2ccc(Cl)c(F)c2)Cc2ccccc2C(F)(F)F)cc1C(F)(F)F [TCMDC-132797] | -6.991
O=C(O)c1cccc2c(-c3ccncc3)cccc12 [TCMDC-139219] | 9.999
CCOc1cc(C(=O)Nc2cccnc2)cc(Br)c1OCCC(C)C [TCMDC-123549] | 16.86
CC(=NNC(=S)NCCc1ccccc1)c1ccccn1 [TCMDC-124270] | 79.29
CCC(ON1C(N)=NC(N)=NC1(C)C)c1ccccc1 (stereo not drawn) [TCMDC-131604] | -12.67

SMILES | % Inhibition [%]
Cc1[nH]c(C)c(-c2ccc(S(=O)(=O)c3ccc(Cl)cc3)cc2)c(=O)c1Br [TCMDC-137414] | 77.4
CCNC(=O)Nc1cccc(-c2cccc(-c3nc4c(C)cccc4[nH]3)c2)c1 [TCMDC-133172] | -6.099
CCN(CC)CCN(Cc1ccc(-c2ccc(C(F)(F)F)cc2)cc1)C(=O)Cn1c(CCc2ccccc2F)nc(=O)c2ccccc21 [TCMDC-141012] | 52.86
C[C@H](Cc1ccc(OCCNC[C@H](O)c2cccc(Cl)c2)cc1)NC[C@H](O)c1ccc(Cl)c(Cl)c1 [TCMDC-131547] | 69.99
c1ccc(Oc2ccc(Nc3ccnc(Nc4ccc5cn[nH]c5c4)n3)cc2)cc1 [TCMDC-138574] | -56.78
CC(C)Sc1nc(-c2ccccc2)nc2c1COC(C)(C)C2 [TCMDC-125132] | -39.31
C=CCc1cc(C2CCN(CCCCNC(=O)c3ccc(-c4ccc(C#N)cc4)cc3)CC2)c(OCC(N)=O)c2c1CCCC2 [TCMDC-135625] | -14.83
Cc1[nH]c(C)c(-c2ccc(Oc3cc(Cl)cc(Cl)c3)cc2)c(=O)c1Br [TCMDC-137392] | 48.81
COc1c(C2CCN(CCCCNC(=O)c3cccc(-c4ccc(C(F)(F)F)cc4)c3)CC2)ccc2c1CCCC2 [TCMDC-138701] | 48.96
CCCCCc1cc(O)c2c(c1)OC(C)(C)CC2C1=CCN(Cc2ccccc2)CC1 (stereo not drawn) [TCMDC-131335] | -27.18
O=C(NC1CCN(Cc2ccccc2)CC1)c1ccc(CNC2CCN(Cc3ccccc3)CC2)cc1 [TCMDC-140787] | 27.85
Cl.c1ccc(CN2CCN(CCNc3c4ccccc4nc4ccccc34)CC2)cc1 [TCMDC-137571] | 58.89
CCCCCCCN(Cc1ccc(OC(C)(C)C(=O)OCC)cc1)C(=O)Nc1ccc(Cl)cc1OCC [TCMDC-131919] | 74.71
Cc1cc(Nc2ccccc2)nc(NCCOc2ccccc2)n1 [TCMDC-137574] | 48.49
CC(C)c1nc(N2CCN(C(=S)NCc3ccccc3)CC2)c(C#N)c2c1COC(C)(C)C2 [TCMDC-124093] | 85.74
CC(C)C[C@H](NC(=O)[C@H](Cc1ccccc1)NC(=O)CCN1C(=O)COc2ccc(C(=O)O)cc21)C(=O)NC(CC1CCCCC1)C(O)CC(=O)NCCCn1ccnc1 (stereo partly drawn) [TCMDC-131640] | 6.577
Cc1ccc(Nc2ccnc(Nc3ccc(C)c(F)c3)n2)cc1O [TCMDC-138498] | 0.05121
CCNc1cc(C(=O)N[C@@H](Cc2ccccc2)[C@H](O)CNCc2cccc(OC)c2C)cc(N2CCCCS2(=O)=O)c1 [TCMDC-132413] | 37.46
CN1CCN(c2ccc(-c3cc(-c4cc(F)c(F)c(F)c4)cnc3N)cc2)CC1 [TCMDC-133345] | -8.308
COc1ccc2c(=O)c(I)c(C)[nH]c2c1 [TCMDC-138141] | 64.56
Cc1cc(C)cc(OCC(O)CN(CCN2CCOCC2)C(=O)Nc2ccc(Br)cc2)c1 (stereo not drawn) [TCMDC-141491] | 2.41
CCCCCC(C)C(C)c1cc(O)c2c(c1)OC(C)(C)CC2(O)c1ccccn1 (stereo not drawn) [TCMDC-131713] | -6.865
